{"source": "the supplement of paper PMC3334620", "note": "Whole data set: some 33,000 sequences, median “E-score (-0.5 to 0.5)” near -0.056, cut for the highest 2% near 0.38. The sample as a whole holds a higher share of the highest values than the screen did."}
{"target": "Stb4 (UniProt P50104)", "sequence (P50104 whole entry, the tested form may be a part)": "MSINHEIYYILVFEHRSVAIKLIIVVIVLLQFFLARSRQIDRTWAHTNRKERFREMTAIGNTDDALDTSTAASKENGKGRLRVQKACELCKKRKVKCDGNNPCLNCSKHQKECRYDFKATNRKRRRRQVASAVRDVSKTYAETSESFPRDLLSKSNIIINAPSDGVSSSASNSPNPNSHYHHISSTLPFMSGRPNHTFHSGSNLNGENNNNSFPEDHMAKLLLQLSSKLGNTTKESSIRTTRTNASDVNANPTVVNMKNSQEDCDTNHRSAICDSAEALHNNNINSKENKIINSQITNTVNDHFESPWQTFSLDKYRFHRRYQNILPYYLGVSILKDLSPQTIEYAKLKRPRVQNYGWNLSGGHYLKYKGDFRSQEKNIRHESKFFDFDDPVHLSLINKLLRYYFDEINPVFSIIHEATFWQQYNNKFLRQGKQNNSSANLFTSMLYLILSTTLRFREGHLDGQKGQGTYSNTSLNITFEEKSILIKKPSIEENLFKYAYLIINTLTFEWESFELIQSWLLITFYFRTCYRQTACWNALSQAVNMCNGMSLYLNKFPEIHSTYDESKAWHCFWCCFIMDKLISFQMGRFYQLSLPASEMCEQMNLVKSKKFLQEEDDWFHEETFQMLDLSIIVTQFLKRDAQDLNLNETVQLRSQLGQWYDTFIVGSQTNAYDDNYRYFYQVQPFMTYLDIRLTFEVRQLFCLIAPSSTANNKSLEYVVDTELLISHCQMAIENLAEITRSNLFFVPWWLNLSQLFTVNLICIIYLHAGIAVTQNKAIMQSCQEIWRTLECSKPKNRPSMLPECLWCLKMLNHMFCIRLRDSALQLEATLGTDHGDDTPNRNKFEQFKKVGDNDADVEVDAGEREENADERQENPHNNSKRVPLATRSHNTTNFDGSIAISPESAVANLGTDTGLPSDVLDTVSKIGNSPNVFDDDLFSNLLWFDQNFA", "assay": "PBM E-score (8-mer binding enrichment) (E-score (-0.5 to 0.5)); higher = stronger / more preferred TF binding", "conditions": "protein concentration: 200 nM; construct: GST-DNA-binding domain", "description": "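Universal 'all 10-mer' protein binding microarrays (Agilent AMADID 015681) probed with GST-tagged S. cerevisiae TFs (full-length or DBD) made by in vitro transcription/translation (PURExpress), about 100-200 nM. Bound TF was detected with fluorescent anti-GST. Each ungapped 8-mer (which stands for itself and its reverse complement) is scored by the PBM enrichment score (E-score), a modified Wilcoxon-Mann-Whitney statistic from -0.5 to +0.5, computed with the Universal PBM Analysis Suite. Scale: above 0.35 generally sequence-specific binding.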"}
{"sequence": "ATTAACCC", "PBM E-score": 0.212}
{"sequence": "GCCAATAA", "PBM E-score": 0.0672}
{"sequence": "ATGATTTC", "PBM E-score": 0.0687}
{"sequence": "AGTCACTG", "PBM E-score": -0.274}
{"sequence": "TACGAGGA", "PBM E-score": -0.193}
{"sequence": "TATGCCCA", "PBM E-score": -0.104}
{"sequence": "CAACTAGG", "PBM E-score": -0.0487}
{"sequence": "AGCCGGAC", "PBM E-score": 0.239}
{"sequence": "AGCAACTC", "PBM E-score": -0.0301}
{"sequence": "AAGCAGCT", "PBM E-score": -0.0723}
{"sequence": "GATGCGAC", "PBM E-score": 0.0109}
{"sequence": "CAGGCGGC", "PBM E-score": 0.067}
{"sequence": "GTAGTTCA", "PBM E-score": 0.0756}
{"sequence": "GCCCACGC", "PBM E-score": -0.168}
{"sequence": "ATATCGGG", "PBM E-score": 0.306}
{"sequence": "CGGGCCCG", "PBM E-score": 0.419}
{"sequence": "ACTGGTAG", "PBM E-score": -0.226}
{"sequence": "CCGAGCGC", "PBM E-score": 0.44}
{"sequence": "ACACCCGG", "PBM E-score": 0.331}
{"sequence": "CGACTCAC", "PBM E-score": 0.0516}
{"sequence": "ACTATCCC", "PBM E-score": -0.044}
{"sequence": "CATCTCGC", "PBM E-score": -0.0526}
{"sequence": "GATTCCCA", "PBM E-score": -0.109}
{"sequence": "CTCAAACC", "PBM E-score": -0.0373}
{"sequence": "ACGAGCAC", "PBM E-score": -0.133}
{"sequence": "AACTCGCG", "PBM E-score": -0.00482}
{"sequence": "AGGGTAAA", "PBM E-score": 0.0281}
{"sequence": "CGGAAACG", "PBM E-score": 0.384}
{"sequence": "ATCCGGAC", "PBM E-score": 0.336}
{"sequence": "CAGGCGAG", "PBM E-score": -0.294}
{"sequence": "ACTCCGAG", "PBM E-score": 0.395}
{"sequence": "CTCGAGAG", "PBM E-score": -0.201}
{"sequence": "AACCGAAA", "PBM E-score": 0.372}
{"sequence": "ATAGCGTC", "PBM E-score": -0.209}
{"sequence": "CTTCCGCC", "PBM E-score": 0.297}
{"sequence": "AGCTTCGG", "PBM E-score": 0.395}
{"sequence": "GAACCGTA", "PBM E-score": 0.0316}
{"sequence": "GCTCCAAC", "PBM E-score": -0.111}
{"sequence": "CCGAAGAG", "PBM E-score": 0.417}
{"sequence": "CCACTGCA", "PBM E-score": -0.135}
{"sequence": "ATCCGACG", "PBM E-score": 0.452}
{"sequence": "AAGCTCGC", "PBM E-score": -0.0388}
{"sequence": "GTATCATA", "PBM E-score": -0.0852}
{"sequence": "TCAGAGGA", "PBM E-score": -0.183}
{"sequence": "CTAACCGA", "PBM E-score": 0.401}
{"sequence": "CGCCTTTC", "PBM E-score": -0.0815}
{"sequence": "ACTATCCG", "PBM E-score": 0.45}
{"sequence": "CGGAACCG", "PBM E-score": 0.407}
{"sequence": "AGCCGGCT", "PBM E-score": 0.238}
{"sequence": "GGTCGGAA", "PBM E-score": 0.439}
{"sequence": "GTTTGCGA", "PBM E-score": -0.155}
{"sequence": "CCCCGAAG", "PBM E-score": 0.354}
{"sequence": "AAGTTCGG", "PBM E-score": 0.421}
{"sequence": "CACTTGAG", "PBM E-score": -0.265}
{"sequence": "AGGTTGCG", "PBM E-score": -0.269}
{"sequence": "CGCCGATC", "PBM E-score": 0.241}
{"sequence": "CATCCGCC", "PBM E-score": 0.4}
{"sequence": "TCGGGTCA", "PBM E-score": 0.427}
{"sequence": "CAGGAGCA", "PBM E-score": -0.163}
{"sequence": "ATAGCCGG", "PBM E-score": 0.353}
{"sequence": "AGGCTAAA", "PBM E-score": -0.163}
{"sequence": "CTTGCCTA", "PBM E-score": -0.286}
{"sequence": "CCGATCCG", "PBM E-score": 0.445}
{"sequence": "GTATCCGA", "PBM E-score": 0.487}
{"sequence": "AGCCCGGA", "PBM E-score": 0.361}
{"sequence": "AATCAATA", "PBM E-score": -0.0212}
{"sequence": "AACCGCCG", "PBM E-score": 0.22}
{"sequence": "CCATGCGG", "PBM E-score": -0.0615}
{"sequence": "AGCTGGAT", "PBM E-score": -0.0862}
{"sequence": "GACCCGGA", "PBM E-score": 0.323}
{"sequence": "ACCGGATG", "PBM E-score": 0.385}
{"sequence": "CTTCGGCC", "PBM E-score": 0.218}
{"sequence": "CGCGAGCC", "PBM E-score": 0.143}
{"sequence": "ATATCCCG", "PBM E-score": 0.306}
{"sequence": "CACCTACG", "PBM E-score": 0.0326}
{"sequence": "AGCCGACT", "PBM E-score": 0.261}
{"sequence": "CGTAGTGA", "PBM E-score": -0.114}
{"sequence": "GCCGGAGC", "PBM E-score": 0.283}
{"sequence": "AAAGCCGA", "PBM E-score": 0.322}
{"sequence": "AGGTGCTC", "PBM E-score": -0.148}
{"sequence": "CAGAGGCC", "PBM E-score": -0.204}
{"sequence": "GGTTCGGA", "PBM E-score": 0.442}
{"sequence": "CTGACGCA", "PBM E-score": -0.298}
{"sequence": "AAGGTAGG", "PBM E-score": -0.0211}
{"sequence": "GAGCACTC", "PBM E-score": 0.09}
{"sequence": "CAGATCTG", "PBM E-score": -0.205}
{"sequence": "AATGACGC", "PBM E-score": -0.238}
{"sequence": "GGTTTTTA", "PBM E-score": -0.0968}
{"sequence": "AGACGGAC", "PBM E-score": -0.0259}
{"sequence": "AATGAAAG", "PBM E-score": -0.0359}
{"sequence": "CTTATCGA", "PBM E-score": -0.105}
{"sequence": "GTCTATTA", "PBM E-score": -0.00563}
{"sequence": "ACGCTGAG", "PBM E-score": -0.29}
{"sequence": "ACTCTCGG", "PBM E-score": 0.416}
{"sequence": "TGCGAGCA", "PBM E-score": -0.165}
{"sequence": "AGGATAAG", "PBM E-score": -0.0142}
{"sequence": "AGTTTGGG", "PBM E-score": -0.172}
{"sequence": "GGGAACCA", "PBM E-score": -0.0292}
{"sequence": "CAATTTCG", "PBM E-score": 0.0914}
{"sequence": "AACAACTT", "PBM E-score": -0.165}
{"sequence": "ATTCGGGA", "PBM E-score": 0.415}
{"sequence": "ATACGGAA", "PBM E-score": 0.36}
{"sequence": "GTCGAACA", "PBM E-score": -0.044}
{"sequence": "AACGCACC", "PBM E-score": -0.0468}
{"sequence": "CAATGCGG", "PBM E-score": 0.0433}
{"sequence": "GCTCCCCA", "PBM E-score": -0.311}
{"sequence": "ATCCGGAT", "PBM E-score": 0.459}
{"sequence": "CGGAAGCA", "PBM E-score": 0.435}
{"sequence": "CGATCCCG", "PBM E-score": 0.342}
{"sequence": "ATCCGAAA", "PBM E-score": 0.48}
{"sequence": "CTCGGCTA", "PBM E-score": 0.472}
{"sequence": "ACCGAGGC", "PBM E-score": 0.302}
{"sequence": "CCCAATGC", "PBM E-score": -0.17}
{"sequence": "AATCCGCA", "PBM E-score": 0.157}
{"sequence": "ATTCCGTG", "PBM E-score": 0.363}
{"sequence": "CGAGTCTC", "PBM E-score": 0.0605}
{"sequence": "CATCGCCA", "PBM E-score": -0.0625}
{"sequence": "CCGAGGAC", "PBM E-score": 0.371}
{"sequence": "GTCTAGAC", "PBM E-score": -0.342}
{"sequence": "GTAACCCA", "PBM E-score": -0.0452}
{"sequence": "CCACTTGA", "PBM E-score": -0.0304}
{"sequence": "GCCGAGCA", "PBM E-score": 0.357}
{"sequence": "CTACCCGA", "PBM E-score": 0.464}
{"sequence": "AACTTCCT", "PBM E-score": -0.0245}
{"sequence": "TTCTACAA", "PBM E-score": -0.129}
{"sequence": "CATCGGAA", "PBM E-score": 0.435}
{"sequence": "ATTGGGTG", "PBM E-score": -0.0143}
{"sequence": "ATTCTCGA", "PBM E-score": -0.194}
{"sequence": "ATTTCGGG", "PBM E-score": 0.39}
{"sequence": "CGGACCGA", "PBM E-score": 0.419}
{"sequence": "TCTCGGAA", "PBM E-score": 0.479}
{"sequence": "AAGGATAG", "PBM E-score": 0.00922}
{"sequence": "AGGTTCCC", "PBM E-score": -0.0987}
{"sequence": "CGGGAATA", "PBM E-score": 0.417}
{"sequence": "CTACCCGC", "PBM E-score": 0.273}
{"sequence": "AGATTCCT", "PBM E-score": -0.216}
{"sequence": "AGGAATCA", "PBM E-score": -0.00647}
{"sequence": "ACCCGACT", "PBM E-score": 0.33}
{"sequence": "AACGGCAT", "PBM E-score": 0.232}
{"sequence": "AGATCCGC", "PBM E-score": 0.291}
{"sequence": "AACTCCGA", "PBM E-score": 0.412}
{"sequence": "AACTCGGT", "PBM E-score": 0.286}
{"sequence": "CACAACCC", "PBM E-score": -0.0519}
{"sequence": "CGAGATGC", "PBM E-score": 0.0535}
{"sequence": "GACCTTAA", "PBM E-score": -0.145}
{"sequence": "AGCCGTAT", "PBM E-score": 0.0974}
{"sequence": "GTTCGGGA", "PBM E-score": 0.453}
{"sequence": "TAGGATAA", "PBM E-score": -0.0915}
{"sequence": "CGCGACTC", "PBM E-score": -0.0117}
{"sequence": "ATCTTGTA", "PBM E-score": -0.0999}
{"sequence": "TCCGGGAA", "PBM E-score": 0.388}
{"sequence": "AGATCGGG", "PBM E-score": 0.28}
{"sequence": "CCAATATC", "PBM E-score": 0.137}
{"sequence": "AGATCCGA", "PBM E-score": 0.477}
{"sequence": "AACCCGAT", "PBM E-score": 0.285}
{"sequence": "AGCCGAAA", "PBM E-score": 0.425}
{"sequence": "AGAGCCTG", "PBM E-score": -0.237}
{"sequence": "CACGAAGA", "PBM E-score": -0.255}
{"sequence": "AGGAAACG", "PBM E-score": -0.164}
{"sequence": "CTAGCCCC", "PBM E-score": -0.0513}
{"sequence": "GATCCCGA", "PBM E-score": 0.417}
{"sequence": "ACCTTCCT", "PBM E-score": -0.342}
{"sequence": "CAGCCGAG", "PBM E-score": 0.409}
{"sequence": "CCGAAAAC", "PBM E-score": 0.41}
{"sequence": "CGTGACTA", "PBM E-score": -0.158}
{"sequence": "ATGCGGAG", "PBM E-score": 0.0793}
{"sequence": "TCACGGAA", "PBM E-score": 0.389}
{"sequence": "GCACCCCA", "PBM E-score": -0.0865}
{"sequence": "ATTCCGAA", "PBM E-score": 0.464}
{"sequence": "TCGGGAAA", "PBM E-score": 0.443}
{"sequence": "CCCTACAA", "PBM E-score": -0.218}
{"sequence": "ACATTGAT", "PBM E-score": 0.0749}
{"sequence": "CAGGATTA", "PBM E-score": 0.00923}
